Assay results taken from PubChem BioAssay AID492948 (National Center for Advancing Translational Sciences (NCATS), 2010).
Records with an inconclusive call do not appear. Unmarked numbers belong to inactive results. The source made the active and inactive calls. The call rests on the fitted dose curve; in most records, active means well fitted activation curve with a large enough effect; inconclusive means small, poorly fitted or top-dose-only effect; inactive means no such curve, though single readings can be large or run the other way.

Test: qHTS Assay for Agonists of the Relaxin Receptor RXFP1: V1B Hit Validation;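 further: counter-screen in HEK293 cells expressing V1B rather than RXFP1 for selectivity; nearly all actives have a fitted effect of over 65% in size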;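 on activation: cAMP accumulation with PDE4 inhibitor Ro 20-1724 present during compound exposure; 0% = buffer alone basal and 100% = 29 nM porcine relaxin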
Conditions: HEK293 V1B cells, cAMP TR-FRET, 30 min; series mostly up to 115 µM; activation: at the top concentration
Excerpt: NIH Chemical Genomics Center [NCGC]
NIH Molecular Libraries Probe Production Centers Network [MLPCN]
Assay Submitter (PI): Alexander Agoulnik
The relaxin hormone is involved in the variety of biological functions in normal tissues and diseases. The role of relaxin is well-established in female reproduction and parturition, mammary gland and endometrial development, maintenance of myometrial quiescence during pregnancy. Relaxin signaling through its G protein-coupled receptor (GPCR) RXFP1 results in ECM remodeling through regulation of collagen deposition, cell invasiveness, proliferation and overall tissue homeostasis. […] Recombinant human relaxin (rhRlx) is currently being tested in clinical trials as a protective agent in congestive heart failure, in treating severe preeclampsia, and as an anti-fibrotic agent in systemic sclerosis.
Upon relaxin binding RXFP1 activation leads to the activation of adenylate cyclase (AC) via Gs. cAMP will activate PKA, which phosphorylates many signaling proteins. Thus, detection of cAMP increase is an easy and reliable indication of relaxin receptor activation. To screen for agonists of the relaxin receptor, a HEK293T cell line stably transfected with RXFP1 was used. RXFP1 activation was assayed by changes in cAMP levels as detected with a time-resolved fluorescence energy transfer (TR-FRET) cAMP detection kit.
This assay measures activation of a cell expressing […], another GPCR targeted by relaxin, to determine the selectivity of compounds for RXFP1.
NCGC Assay Protocol Summary:
This is a cell-based assay for cAMP second messenger response to screen for agonists of the RXFP2 receptor. The assay was conducted in the presence of a PDE4 inhibitor (Ro 20174). The cells were lysed and the cAMP levels were measured with a TR-FRET cAMP kit. Presence of cAMP in the cell lysate disrupts binding between the cryptate-labeled anti-cAMP and d2-labeled cAMP pair, leading to a decrease in the TR-FRET signal. Data were normalized to the controls for basal activity (buffer only) and 100% activity (29 nM porcine relaxin). The EC50 values were determined from concentration-response data modeled with the standard Hill equation
1536-well assay protocol for the HEK293 V1B cAMP assay:
(1) Add 3 ul HEK293 RXFP2 cell culture. 2000 cells/well in DMEM/F12, 10% FBS, 1x Pen/Strep (dispensed offline with MultiDrop Combi).
(3) Add 23 nl compounds in DMSO solution. Final concentration was 0.5 - 58 uM.
(4) Incubate 30 min at 37C, 5% CO2.
(5) Add 1 ul cAMP-d2 in lysis buffer (HTRF cAMP HiRange kit, CisBio).
(6) Add 1 ul anti-cAMP antibody-cryptate in lysis buffer (HTRF cAMP HiRange kit, CisBio).
(7) Incubate 30 min at room temperature.
(6) Detect the assay plate in a ViewLux plate reader (PerkinElmer) with Ex=320 nm, Em1=615 nm and Em2=665 nm.
Keywords: relaxin, RXFP1, RXFP2, G-protein coupled receptor, cAMP, agonist, high throughput screening, MLSMR, MLSCN, NIH Roadmap, qHTS and NCGC
Potency means the concentration at half of the fitted maximal effect.

With O=C1OCc2cc(N=Nc3c(O)[nH]c(=O)[nH]c3=O)ccc21 as the compound, how does the Potency read?
The Potency was 15.4 µM (active).

For Cn1c(O)c(N=Nc2cccc(S(=O)(=O)N3CCOCC3)c2)c(=O)n(C)c1=O, which Potency is on record?
Its Potency is 13.8 µM (active).

With Nc1ncc2[nH]cnc2n1 as the compound, how does the Potency read?
Its Potency is 24.5 µM (active).

For O=c1[nH]c(O)c(N=Nc2ccc([N+](=O)[O-])cc2)c(=O)[nH]1, which Potency is on record?
The Potency was 17.3 µM (active).

Which “activation” value does the source give for CCC(Oc1cc(Cl)ccc1Cl)C(=O)N1CCC2(CC1)OCCO2 (configuration not stated) here?
Its value is 1.95%.

For CCNC(=O)[C@H]1O[C@@H](n2cnc3c(N)ncnc32)[C@H](O)[C@@H]1O, which Potency is on record?
Its Potency is 1.94 µM (active).

Which Potency does the source give for O=C(O)c1sc2cc(Cl)ccc2c1Cl here?
The Potency was 19.4 µM (active).
